From PubChem BioAssay (NCI)
Compounds without any hit were thinned out: in the full panel of roughly 83,000, 20% have a hit.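 Assay: single dose, 48 h. Readout: percent growth (0 = no net growth; negative = cell death). Active: <10.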 A number with no mark means an inactive call. Activity calls are given as the source filed them.

Key:
Test in all cases: NCI-60 one-dose screen, 48 h (100 = growth as untreated, 0 = no growth, -100 = all killed)
Conditions in all cases: 10 µM unless noted
NCI/ADR-RES ovarian = system: NCI/ADR-RES ovarian
T-47D breast = system: T-47D breast
BT-549 breast = system: BT-549 breast
MDA-MB-435 melanoma = system: MDA-MB-435 melanoma
SW-620 colon = system: SW-620 colon
MCF7 breast = system: MCF7 breast
HCT-116 colon = system: HCT-116 colon
HCC-2998 colon = system: HCC-2998 colon
KM12 colon = system: KM12 colon

SMILES	growth (NCI/ADR-RES ovarian)	growth (T-47D breast)	growth (BT-549 breast)	growth (MDA-MB-435 melanoma)	growth (SW-620 colon)	growth (MCF7 breast)	growth (HCT-116 colon)	growth (HCC-2998 colon)	growth (KM12 colon)
COC(=O)[C@]12CCC(C)(C)C[C@H]1[C@H]1C(=O)C[C@@H]3[C@@]4(C)C[C@@]5(CC(C)(C)[C@@H]4CC[C@@]3(C)[C@]1(C)CC2)OO[C@@](C)(C(F)(F)F)O5	98.6%	81.4%	111%	98.7%	103%	82.2%	88.7%	106%	99.9%
Clc1cccc(NCOOC2(OOCNc3cccc(Cl)c3)CCCCCC2)c1	61.8%	89%	101%	105%	107%	87.2%	90.6%	107%	87.9%
C[C@]12CC[C@H]3[C@@H](C[C@@H]4SC(Nc5ccccc5)=N[C@@]45CC(O)CC[C@]35C)[C@@H]1CCC2O (some centres undefined)	36.3%	16.3%	19.2%	3.47% (active)	-19.4% (active)	29.2%	-81.5% (active)	98.2%	15.6%
CCC1(C(C)C)C(=O)NC(=S)NC1=O	115%	106%	113%	101%	97%	105%	106%	117%	100%
COc1cc2c(cc1OCCCCn1c(-c3cccs3)nc3ccccc31)N=C[C@@H]1CCCN1C2=O	36.5%	5.95% (active)	-55.6% (active)	-78.8% (active)	2.49% (active)	-15.2% (active)	8.65% (active)	0.698% (active)	0.0109% (active)
Cc1ccc2c(C(C[N+](=O)[O-])c3cccs3)c(-c3ccccc3)[nH]c2c1 (centres undefined)	11.7%	14.6%	33.8%	-31.1% (active)	18.5%	17.8%	23.2%	40.3%	21.4%
